# Assay results: the supplement of paper PMC7156485
# ± gives the standard deviation of the averaged measurements.
# System: HCC1569
# Test: cell number relative to DMSO (% of DMSO); higher = more cells (less growth inhibition / toxicity)
# Details: concentration: 10 µM; 24 h
# In short: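 HCC1569 and TDF cells (800 per well, 384-well plates, RPMI with 10% FBS) were treated with compounds at 10 µM for 24 h at 37 °C, in triplicate. Cells were fixed in 3.7% formaldehyde and stained with a rabbit anti-H1.0 antibody, an AlexaFluor 647 secondary and DAPI; six fields per well were imaged at ×10. H1.0 nuclear intensity or cell number is expressed as percent of the plate DMSO control, taking the median of replicates. HCC1569 values were smoothed for positional effects.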
# 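Further: TDF denotes transformed human dermal fibroblasts of mesenchymal origin.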
row,Compound,cell number
1,COc1cc2c(cc1OC)C1C(=O)c3ccc4c(c3OC1CO2)C=CC(C)(C)O4 (stereo not given) [Degeulin],72.6
2,c1ccc(-c2[nH]ncc2-c2ccnc3ccccc23)nc1 [TGF-b RI Kinase Inhibitor],102
3,CCCCCCCCCC(=O)NC(CN1CCOCC1)C(O)c1ccccc1.Cl (racemic),94
4,CC1=C(C(=O)O)N2C(=O)C(NC(=O)C(N)c3ccccc3)C2SC1 (stereo not given) [Cephalexin hydrate],104
5,Cc1cnc(NC(=O)C2=C([O-])c3ccccc3S(=O)(=O)N2C)s1.[Na+] [Meloxicam sodium],102
6,Nc1ncnc2c1nc(Sc1ccc(Cl)cc1)n2C1OC2COP(=O)([O-])OC2C1O.[Na+] (stereo not given) [8-(4-Chlorophenylthio)-cAMP sodium],104
7,CC1=C(CC(=O)O)c2cc(F)ccc2C1=Cc1ccc(S(C)(=O)=O)cc1 [Sulindac sulfone],104
8,CC(=O)N[C@@H](CS)C(N)=O,109
9,CCCCCC=CCC=CCC=CC=CC1CCCC(=O)O1 (racemic),106
10,"CC(CC(c1ccccc1)c1ccccc1)NC(C)(C)C.Cl (stereo not given) [N-(tert-butyl)-4,4-diphenyl-2-butanamine hydrochloride]",97.9
11,CCc1cc(CCC2(C3CCCC3)CC(O)=C(Cc3nc4nc(C)cc(C)n4n3)C(=O)O2)cc(CC)n1 (stereo not given),97.3
12,CC(C)(CN1C(=O)C(Cl)=C(Cl)C1=O)CN1C(=O)C(Cl)=C(Cl)C1=O,86.4
13,Cl.Cl.N=C(N)c1ccc(N)cc1 [4-Aminobenzamidine dihydrochloride],99.9
14,CC12CC3CC(C)(C1)CC(N)(C3)C2.Cl [Memantine hydrochloride],106
15,O=C1c2ccccc2-c2n[nH]c3cccc1c23,93.2
16,O=C(NC1CCNCC1)c1[nH]ncc1NC(=O)c1c(Cl)cccc1Cl,53.5
17,NC(=O)c1ccc(-c2nc(-c3ccc4c(c3)OCO4)c(-c3ccccn3)[nH]2)cc1,95.7
18,CC12CCC(=O)C=C1CCC1C2C(O)CC2(C)C1CCC2(O)C(=O)COC(=O)CCC(=O)[O-].[Na+] (stereo not given) [Hydrocortisone 21-hemisuccinate sodium],99.5

row,Compound,cell number
1,Nc1ccc(C(=O)O)c(O)c1 [4-Aminosalicylic acid],105
2,"Cl.Cl.Cl.NCCC1CCCC(CCN)N1 (stereo not given) [MDL 26,630 trihydrochloride]",104
3,OCC(CO)(CO)NCC(O)Cn1c2ccc(Cl)cc2c2cc(Cl)ccc21 (stereo not given),74.3
4,O=c1[nH]c(=O)c2nc3ccccc3nc2[nH]1 [Alloxazine],101
5,COc1cc2nc(N3CCN(C(=O)C4CCCO4)CC3)nc(N)c2cc1OC (stereo not given) [Terazosin],99.9
6,NCC1OC(OC2C(CO)OC(OC3C(O)C(N)CC(N)C3OC3OC(CN)C(O)C(O)C3N)C2O)C(N)C(O)C1O (stereo not given) [Neomycin],99.58 ± 0.33
7,CC(C)C1NC(=O)C(CCCCN)NC(=O)C(Cc2c[nH]c3ccccc23)NC(=O)C(Cc2ccc(O)cc2)NC(=O)C(C)N(C)C(=O)C(Cc2ccccc2)NC1=O (stereo not given) [Seglitide],89.8
8,CCCCN1CCC(n2c(=O)[nH]c3ccccc32)CC1.O=C(O)C(=O)O [NS 521 oxalate],98
9,COc1ccc(CCN(C)CCCC(C#N)(c2cc(OC)c(OC)c(OC)c2)C(C)C)cc1OC.Cl (racemic),96.5
10,O=c1[nH]c(=O)n(C2CCCO2)cc1F (stereo not given) [Ftorafur],104
11,O=C(O)CN(CCN(CC(=O)O)CC(=O)O)CCN(CC(=O)O)CC(=O)O [Diethylenetriaminepentaacetic acid],95.4
12,CCCCCCCCC=CCCCCCCCCOCC(COP(=O)([O-])OCC[N+](C)(C)C)OC(C)=O (stereo not given),101
13,O=C(O)CCCCC1CCSS1 (racemic),104
14,Nc1ccc(O)c(C(=O)O)c1 [5-Aminosalicylic acid],107
15,Cc1nc(Nc2ncc(C(=O)Nc3c(C)cccc3Cl)s2)cc(N2CCN(CCO)CC2)n1 [Dasatinib],45.9
16,CCCCCC(O)C=CC=CCCCCCCCC(=O)O (stereo not given),96
17,"CCCCCCCCCCCCCCC[C@@H](O)[C@@H](N)CO [(2S,3R)-2-amino-1,3-octadecanediol]",97.2
